Results from ChEMBL document CHEMBL4513146, “CO-ADD screening of Karazin Kharkiv National University (Ukraine) compounds”.
Entries with a potency or affinity are not part of this list.

What follows are compounds tested on Klebsiella pneumoniae. Conditions: Concentration 32 ug.mL-1;; ASSAY_TEST Inhibition of Bacterial Growth; detection method Absorption (OD600); MEDIA CAMHB; plate type 384well; NBS; CORNING #3640; time 18 hr.

Compound | Inhibition [%]
Cc1ccc(-c2ccc3nnc(CCC(=O)NCc4ccc(C(F)(F)F)cc4)n3n2)cc1C | 11.76
O=C(Cn1nc2ccc(-c3ccccc3)nn2c1=O)Nc1cccc(Cl)c1 | 2.74
CCOc1ccc(-c2nc(CSc3nc4ccccc4n4c(C)nnc34)c(C)o2)cc1 | 11.43
O=C(Cn1nc2c(Oc3ccc(Cl)cc3)nccn2c1=O)Nc1ccc2c(c1)OCO2 | 8.17
CCc1nnc2ccc(S(=O)(=O)N(Cc3ccccc3F)c3ccc(OC)cc3)cn12 | 7.78
COc1ccc(C)cc1NC(=O)Cn1nc2ccc(SCc3ccc(Cl)cc3)nn2c1=O | -0.56
Cc1ccc(Oc2nccn3c(=O)n(CC(=O)Nc4cccc(Br)c4)nc23)cc1 | 11.55
O=c1c2nn(Cc3ccccc3Cl)c(=O)n2ccn1-c1ccccc1 | 1.78
Cc1cccc(C)c1NC(=O)Cn1nc2n(C)c(=O)c3c(c(-c4ccccc4)cn3C)n2c1=O | 10.1
CCc1ccc(N(Cc2ccc(Cl)cc2)S(=O)(=O)c2cccn3c(C)nnc23)cc1 | -1.79
Cc1ccc(-c2cc3c4nn(CC(=O)Nc5ccc6c(c5)OCO6)c(=O)n4ccn3n2)cc1C | 2.27
CC(C)c1ccc(N(Cc2cccc(Cl)c2)S(=O)(=O)c2cccn3cnnc23)cc1 | -3.32
O=C(Cn1nc2nc(Nc3ccc(F)cc3)ccn2c1=O)N1CCCc2ccccc21 | 14.82
C=Cc1ccc(CN(c2ccc(CC)cc2)S(=O)(=O)c2cccn3c(C)nnc23)cc1 | 2.48
O=C(CCc1nnc2c(N3CCCCC3)nc3ccccc3n12)NCc1ccccc1F | 14.62
O=S(=O)(c1ccc2nncn2c1)N(Cc1ccccc1F)c1ccc2c(c1)OCO2 | 9.89
Cc1ccc(NC(=O)CSc2nnc3c4cc(-c5ccccc5)nn4ccn23)c(C)c1 | -1.1
O=C(CSc1nnc2c(=O)n(-c3ccccc3)ccn12)Nc1ccc(Br)cc1 | 9.81
COc1ccc(NC(=O)Cn2nc3c(Sc4ccccc4)nccn3c2=O)cc1 | 7.48
CCN(C(=O)Cn1nc2nc(Nc3ccc(F)cc3)ccn2c1=O)c1ccccc1 | 8.48

Compound | Inhibition [%]
CC(=O)c1ccc(N2CCN(C(=O)CCc3nnc4c5cc(-c6ccccc6)nn5ccn34)CC2)cc1 | 14.87
O=C(Cn1nc2ccc(SCc3ccc(Cl)cc3)nn2c1=O)NCc1ccc2c(c1)OCO2 | -1.27
Cc1ccc(NC(=O)Cn2nc3c(Sc4ccccc4)nccn3c2=O)c(C)c1 | 7.2
CSc1cccc(NC(=O)Cn2nc3ccc(-c4ccccc4)nn3c2=O)c1 | -3.17
COC(=O)c1ccccc1NC(=O)Cn1nc2c3sc(N4CCCC4)nc3ncn2c1=O | 7.53
CC(C)c1nnc2c(=O)n(CC(=O)Nc3ccc4c(c3)OCO4)c3ccccc3n12 | 6.48
O=C(Cn1nc2ccc(SCc3ccc(Cl)cc3)nn2c1=O)Nc1ccc2c(c1)CCC2 | 12.2
Cc1cc(C)c(NC(=O)Cn2c(=O)c3nnc(C(C)C)n3c3ccccc32)c(C)c1 | 11.01
CCOC(=O)c1ccc(NC(=O)Cn2nc3c(Oc4ccccc4)nccn3c2=O)cc1 | 1.59
COc1ccc(C)cc1NC(=O)Cn1nc2c3cc(-c4ccc(Cl)cc4)nn3ccn2c1=O | 15.75
COc1cccc(Sc2nc3ccccc3n3c(=O)n(CC(=O)Nc4cc(C)cc(C)c4)nc23)c1 | 4.15
Cc1nnc2c(SCC(=O)N3CCN(c4ccc(F)cc4)CC3)nc3ccccc3n12 | 12.85
COCCCNC(=O)CSc1nnc2c(=O)n(Cc3ccc(F)cc3)ccn12 | 13.69
COc1cccc(-c2nc(CSc3nc4ccccc4n4c(C(C)C)nnc34)c(C)o2)c1OC | 2.62
Cc1ccc(NC(=O)CSc2nc3ccccc3n3c(C)nnc23)c(Br)c1 | 14.29
CCCCc1ccc(NC(=O)Cn2c(=O)c3nnc(CCC)n3c3ccccc32)cc1 | 6.31
O=S(=O)(c1cccn2cnnc12)N(Cc1ccc(F)cc1)c1ccc(F)c(F)c1 | 4.99
COc1cccc(Sc2nc3ccccc3n3c(=O)n(CC(=O)Nc4ccc(Cl)cc4)nc23)c1 | 2.35
Cc1ccc(-c2cc3c4nn(CC(=O)Nc5ccccc5C)c(=O)n4ccn3n2)cc1C | 7.72
